Assay [1] can be described thus: ATG_TAL_CIS: Attagene CIS-FACTORIAL HepG2 Assay for human TAL Basal Promoter (AID 2282966; active = hit-call score of the fitted dose curve at least 0.9, where 1 is the maximum; inactive = score below 0.9;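 note: background control endpoint measuring basal TAL promoter reporter mRNA not a specific factor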). The following applies: HepG2 Attagene cis-factorial TAL promoter reporter; actives raise or lower the signal. Summed up:
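Steps: transfect HepG2 with multiple reporter transcription units; dose 24 h; isolate RNA, reverse-transcribe, PCR-amplify, label with 6-FAM, digest with HpaI; resolve by capillary electrophoresis. Bidirectional fitting against DMSO baseline.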

A short description of assay [2]: ATG_TGFb_CIS: Attagene CIS-FACTORIAL HepG2 Assay for human Transforming Growth Factor (TGF) (AID 2282967; active = hit-call score of the fitted dose curve at least 0.9, where 1 is the maximum; inactive = score below 0.9). To be noted: HepG2 Attagene CIS TGFb reporter, mRNA transcription; actives raise or lower the signal. Summed up: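 Transient MRTU transfection of HepG2 (FuGene 6). Dose 24 h. TriZol RNA, oligo(dT) RT, PCR, 6-FAM primer extension, HpaI cut, CE. Bidirectional fit, DMSO = baseline.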

Assay [3] in a line: ATG_VDRE_CIS: Attagene CIS-FACTORIAL HepG2 Assay for human Vitamin D Receptor Element (VDRE) (AID 2282968; active = hit-call score of the fitted dose curve at least 0.9, where 1 is the maximum; inactive = score below 0.9). To be noted: HepG2 VDRE cis-reporter transcription, actives raise or lower the signal. Summed up:
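Cell-based multiplexed reporter format in human liver HepG2 cells, 24 h post-dose. Fluorescence from capillary electrophoresis of reporter cDNA gives the signal, with DMSO as negative control and baseline.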

The target in assay [4] is Nuclear receptor subfamily 1 group I member 3 (Homo sapiens) (UniProt Q14994). The assay is described as follows: ATG_CAR_TRANS: Attagene TRANS-FACTORIAL HepG2 Assay for human Constitutive Androstane Receptor (CAR) (AID 2282969).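 Note: activators raise reporter mRNA above DMSO so AC50 marks induction.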 The following applies: HepG2 Attagene TRANS-FACTORIAL CAR reporter. A digest of the protocol: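 HepG2 cells transiently transfected with GAL4-UAS reporter units; TRANS format reads activity of exogenous chimeric NR-Gal4 protein. After 24 h dosing, reporter mRNA quantified by RT-PCR, 6-FAM labelling and capillary electrophoresis; gain of signal fitted against DMSO.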
Chain of Nuclear receptor subfamily 1 group I member 3 (Homo sapiens) (Q14994 whole entry, looked up, the tested form may be a part): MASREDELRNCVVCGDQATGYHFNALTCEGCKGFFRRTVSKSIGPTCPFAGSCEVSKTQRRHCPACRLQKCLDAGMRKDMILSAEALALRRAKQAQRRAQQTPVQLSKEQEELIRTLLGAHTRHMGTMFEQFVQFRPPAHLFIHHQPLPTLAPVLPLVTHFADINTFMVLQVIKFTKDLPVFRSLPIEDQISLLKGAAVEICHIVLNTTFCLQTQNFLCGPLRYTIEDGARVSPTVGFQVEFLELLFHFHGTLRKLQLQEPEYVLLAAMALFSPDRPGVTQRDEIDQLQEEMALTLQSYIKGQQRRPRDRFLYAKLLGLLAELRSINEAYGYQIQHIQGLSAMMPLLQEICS

The target of assay [5] is Estrogen receptor (Homo sapiens) (UniProt P03372). The assay is described as follows: ATG_ERa_TRANS: Attagene TRANS-FACTORIAL HepG2 Assay for human Estrogen Receptor alpha (ERa) (AID 2282970). The following applies: HepG2 Attagene TRANS ERa GAL4 reporter, mRNA. Summed up:
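Multiplexed cell-based reporter format in HepG2: chimeric ERa-Gal4 protein drives GAL4-UAS reporter transcription. Fluorescent reporter mRNA quantified by capillary electrophoresis 24 hours after dosing; endpoint fitted as signal gain against DMSO.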

In assay [6] the target is Steroid hormone receptor ERR1 (Homo sapiens) (UniProt P11474). The assay is described as follows: ATG_ERRa_TRANS: Attagene TRANS-FACTORIAL HepG2 Assay for human Estrogen-Related Receptor alpha (ERRa) (AID 2282971). To be noted: HepG2 Attagene TRANS reporter, ERRa transactivation. Summed up: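 Signal gain relative to DMSO for an ERRa-Gal4 chimeric receptor, read as reporter mRNA by RT-PCR/capillary electrophoresis. Human HepG2 liver cells, transient multiplex reporter transfection, 24 h chemical exposure.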
Chain of Steroid hormone receptor ERR1 (Homo sapiens) (P11474 whole entry, looked up, the tested form may be a part): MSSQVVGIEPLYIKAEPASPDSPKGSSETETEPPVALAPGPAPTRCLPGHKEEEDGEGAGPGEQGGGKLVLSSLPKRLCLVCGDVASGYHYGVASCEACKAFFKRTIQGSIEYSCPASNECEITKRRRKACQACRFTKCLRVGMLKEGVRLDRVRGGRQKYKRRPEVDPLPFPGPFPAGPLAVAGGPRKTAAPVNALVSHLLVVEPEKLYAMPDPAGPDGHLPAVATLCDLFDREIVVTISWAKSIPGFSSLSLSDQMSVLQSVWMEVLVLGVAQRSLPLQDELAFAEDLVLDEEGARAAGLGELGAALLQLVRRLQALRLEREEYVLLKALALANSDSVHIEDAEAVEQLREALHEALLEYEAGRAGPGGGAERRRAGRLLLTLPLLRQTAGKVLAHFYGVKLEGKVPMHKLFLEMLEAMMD

Assay [7] in a line: ATG_M_19_TRANS: Attagene TRANS-FACTORIAL HepG2 Assay for M19 Transcription Factor (Internal Marker) (AID 2282974). To be noted: HepG2 Attagene TRANS-FACTORIAL M19 internal marker reporter. A digest of the protocol:
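Fluorescence of 6-FAM-labelled reporter cDNA fragments, separated by capillary electrophoresis, served as the readout. These derived from HepG2 cells carrying transfected GAL4-UAS reporter units after 24 h dosing, with DMSO as negative control.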

Assay [8] in a line: ATG_GAL4_TRANS: Attagene TRANS-FACTORIAL HepG2 Assay for GAL4 (Internal Marker) (AID 2282976). The following applies: HepG2 Attagene TRANS GAL4 internal marker reporter. A digest of the protocol:
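Liver HepG2 line bearing multiplexed GAL4-UAS reporter constructs; 24 h chemical treatment. Transcripts were quantified as fluorescent fragments on capillary electrophoresis after RT-PCR and HpaI cut, with activity fitted upward from DMSO.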

Assay [9] has as its target Estrogen-related receptor gamma (Homo sapiens) (UniProt P62508). The assay is described as follows: ATG_ERRg_TRANS: Attagene TRANS-FACTORIAL HepG2 Assay for human Estrogen-Related Receptor gamma (ERRg) (AID 2282977).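 Note: hits increase reporter signal over DMSO so potencies reflect activators.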 To be noted: HepG2 Attagene TRANS reporter, ERRg transactivation. Summed up: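 HepG2 cells transiently transfected with multiplexed GAL4-UAS reporter units and chimeric NR-Gal4 constructs were exposed to test chemicals for 24 h. Reporter mRNA was measured by RT-PCR, 6-FAM primer extension, HpaI digestion and capillary electrophoresis; gain-of-signal versus DMSO.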

The target of assay [10] is Glucocorticoid receptor (Homo sapiens) (UniProt P04150). Put plainly: ATG_GR_TRANS: Attagene TRANS-FACTORIAL HepG2 Assay for human Glucocorticoid Receptor (GR) (AID 2282978).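 Note: activators score as hits since higher reporter transcript over DMSO is fitted.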 To be noted: HepG2 Attagene TRANS GR reporter, mRNA transcription. A digest of the protocol: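 Fluorescent capillary-electrophoresis quantitation of reporter mRNA is the readout, taken 24 h after dosing human HepG2 cells carrying transiently transfected GAL4-UAS reporter units activated by chimeric NR-GAL4 fusions; activity scored as induction over DMSO.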
Chain of Glucocorticoid receptor (Homo sapiens) (P04150 whole entry, looked up, the tested form may be a part): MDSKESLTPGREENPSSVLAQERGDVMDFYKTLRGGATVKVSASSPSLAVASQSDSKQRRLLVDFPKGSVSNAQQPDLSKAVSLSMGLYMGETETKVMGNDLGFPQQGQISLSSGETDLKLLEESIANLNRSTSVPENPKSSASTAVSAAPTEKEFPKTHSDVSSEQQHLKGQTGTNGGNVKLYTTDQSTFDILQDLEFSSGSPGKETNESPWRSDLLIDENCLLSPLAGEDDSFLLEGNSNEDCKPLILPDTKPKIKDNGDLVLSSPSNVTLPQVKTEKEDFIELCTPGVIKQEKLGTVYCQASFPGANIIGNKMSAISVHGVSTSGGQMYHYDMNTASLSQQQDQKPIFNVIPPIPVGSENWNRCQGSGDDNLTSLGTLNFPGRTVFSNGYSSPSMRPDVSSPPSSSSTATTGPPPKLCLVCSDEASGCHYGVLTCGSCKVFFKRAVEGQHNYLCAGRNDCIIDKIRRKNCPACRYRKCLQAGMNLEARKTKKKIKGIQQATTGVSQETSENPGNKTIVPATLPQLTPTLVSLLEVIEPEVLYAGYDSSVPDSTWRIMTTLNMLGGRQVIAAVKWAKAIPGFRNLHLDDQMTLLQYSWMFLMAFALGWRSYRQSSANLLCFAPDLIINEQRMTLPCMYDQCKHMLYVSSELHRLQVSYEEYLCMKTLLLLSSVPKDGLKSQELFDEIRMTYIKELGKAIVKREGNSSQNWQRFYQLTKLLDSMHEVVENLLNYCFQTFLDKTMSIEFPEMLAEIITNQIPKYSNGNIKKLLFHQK

Assay [11] concerns the target Bile acid receptor (Homo sapiens) (UniProt Q96RI1). Put plainly: ATG_FXR_TRANS: Attagene TRANS-FACTORIAL HepG2 Assay for Farnesoid X Receptor (FXR) (AID 2282979).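 Note: hits raise reporter mRNA above DMSO so AC50 marks FXR activation.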 To be noted: HepG2 Attagene TRANS FXR-GAL4 reporter transcription. A digest of the protocol: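 After 24 h chemical treatment of transfected HepG2 cells, GAL4-UAS reporter transcripts driven by an exogenous FXR-GAL4 fusion were measured by RT-PCR and capillary electrophoresis. Increases over DMSO were fitted.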

For assay [12], the target named is Oxysterols receptor LXR-alpha (Homo sapiens) (UniProt Q13133). Put plainly: ATG_LXRa_TRANS: Attagene TRANS-FACTORIAL HepG2 Assay for human Liver X Receptor alpha (LXRa) (AID 2282980). The following applies: HepG2 Attagene TRANS reporter, LXRa transactivation. A digest of the protocol: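 In this multiplexed TRANS system, compounds act on HepG2 cells carrying GAL4-UAS reporter units and a receptor-GAL4 fusion for 24 h. Induced reporter RNA is amplified, fluorescently labelled and sized by capillary electrophoresis, with DMSO as baseline.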
Chain of Oxysterols receptor LXR-alpha (Homo sapiens) (Q13133 whole entry, looked up, the tested form may be a part): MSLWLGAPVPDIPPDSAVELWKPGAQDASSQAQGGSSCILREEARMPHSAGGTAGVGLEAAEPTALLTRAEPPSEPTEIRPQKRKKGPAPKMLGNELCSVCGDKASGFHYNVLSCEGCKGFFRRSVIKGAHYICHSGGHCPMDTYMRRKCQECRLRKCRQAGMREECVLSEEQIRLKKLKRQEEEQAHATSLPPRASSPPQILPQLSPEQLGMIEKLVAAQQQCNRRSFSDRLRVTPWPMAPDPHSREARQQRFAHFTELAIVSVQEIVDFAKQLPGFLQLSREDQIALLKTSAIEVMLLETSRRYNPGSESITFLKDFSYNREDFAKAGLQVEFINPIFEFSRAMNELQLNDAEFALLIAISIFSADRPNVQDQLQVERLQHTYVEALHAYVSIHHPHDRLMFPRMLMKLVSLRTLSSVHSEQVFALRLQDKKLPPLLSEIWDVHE

Assay [13] addresses Oxysterols receptor LXR-beta (Homo sapiens) (UniProt P55055). The assay is described as follows: ATG_LXRb_TRANS: Attagene TRANS-FACTORIAL HepG2 Assay for human Liver X Receptor beta (LXRb) (AID 2282981). To be noted: HepG2 Attagene TRANS GAL4-LXRb reporter, mRNA. Summed up: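 Gain-of-signal mRNA reporter endpoint, DMSO as negative control. Transiently transfected HepG2 cells carrying the NR-Gal4 chimera and GAL4-UAS reporter units were treated 24 h; transcripts quantified by RT-PCR and capillary electrophoresis fluorescence.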

For assay [14], the target named is Hepatocyte nuclear factor 4-alpha (Homo sapiens) (UniProt P41235). Put plainly: ATG_HNF4a_TRANS: Attagene TRANS-FACTORIAL HepG2 Assay for human Hepatocyte Nuclear Factor 4 alpha (HNF4a) (AID 2282982). To be noted: HepG2 HNF4a transactivation reporter, mRNA readout. Summed up:
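Gain-of-signal mRNA induction, relative to DMSO vehicle, was read after 24 h compound treatment of HepG2 cells bearing transfected GAL4-UAS reporters. Detection used RT-PCR, 6-FAM primer extension and capillary electrophoresis.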

A short description of assay [15]: ATG_M_06_TRANS: Attagene TRANS-FACTORIAL HepG2 Assay for M06 Transcription Factor (Internal Marker) (AID 2282983). The following applies: HepG2 Attagene TRANS M06 internal marker reporter. A digest of the protocol: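 Internal-marker background readout from a multiplexed TRANS reporter system in HepG2; 24 h dosing; mRNA induction quantified by RT-PCR plus capillary electrophoresis fluorescence; DMSO as negative control and baseline.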

Assay [16] can be described thus: ATG_M_32_TRANS: Attagene TRANS-FACTORIAL HepG2 Assay for M32 Transcription Factor (Internal Marker) (AID 2282984). To be noted: HepG2 Attagene TRANS M32 internal marker reporter. Summed up:
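Capillary electrophoresis of 6-FAM-labelled reporter fragments gives the signal; data fitted for gain over DMSO negative control. Source: HepG2 cells bearing transient multiple reporter transcription units, 24 h exposure.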

In assay [17] the target is Nuclear receptor subfamily 4 group A member 2 (Homo sapiens) (UniProt P43354). The assay is described as follows: ATG_NURR1_TRANS: Attagene TRANS-FACTORIAL HepG2 Assay for human Nuclear Receptor Related Protein 1 (NURR1) (AID 2282985). To be noted: HepG2 Attagene TRANS reporter, mRNA readout. A digest of the protocol:
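HepG2 / transient MRTU transfection / 24 h compound exposure / RT-PCR + CE fluorescence of reporter mRNA / gain-of-signal vs DMSO.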

The target of assay [18] is Transcriptional activator Myb (Homo sapiens) (UniProt P10242). Put plainly: ATG_Myb_CIS: Attagene CIS-FACTORIAL HepG2 Assay for human Myeloblastosis (Myb) Proto-Oncogene Transcription Factor (AID 2282986; active = hit-call score of the fitted dose curve at least 0.9, where 1 is the maximum; inactive = score below 0.9). To be noted: HepG2 Attagene CIS-FACTORIAL Myb reporter transcription; actives raise or lower the signal. A digest of the protocol: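 Reporter transcript levels, quantified by fluorescent RT-PCR and capillary electrophoresis, serve as the read-out. Transfected HepG2 cells carrying cis-promoter reporter units are dosed for 24 hours, and curves are fitted bidirectionally against DMSO controls.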
Chain of Transcriptional activator Myb (Homo sapiens) (P10242 whole entry, looked up): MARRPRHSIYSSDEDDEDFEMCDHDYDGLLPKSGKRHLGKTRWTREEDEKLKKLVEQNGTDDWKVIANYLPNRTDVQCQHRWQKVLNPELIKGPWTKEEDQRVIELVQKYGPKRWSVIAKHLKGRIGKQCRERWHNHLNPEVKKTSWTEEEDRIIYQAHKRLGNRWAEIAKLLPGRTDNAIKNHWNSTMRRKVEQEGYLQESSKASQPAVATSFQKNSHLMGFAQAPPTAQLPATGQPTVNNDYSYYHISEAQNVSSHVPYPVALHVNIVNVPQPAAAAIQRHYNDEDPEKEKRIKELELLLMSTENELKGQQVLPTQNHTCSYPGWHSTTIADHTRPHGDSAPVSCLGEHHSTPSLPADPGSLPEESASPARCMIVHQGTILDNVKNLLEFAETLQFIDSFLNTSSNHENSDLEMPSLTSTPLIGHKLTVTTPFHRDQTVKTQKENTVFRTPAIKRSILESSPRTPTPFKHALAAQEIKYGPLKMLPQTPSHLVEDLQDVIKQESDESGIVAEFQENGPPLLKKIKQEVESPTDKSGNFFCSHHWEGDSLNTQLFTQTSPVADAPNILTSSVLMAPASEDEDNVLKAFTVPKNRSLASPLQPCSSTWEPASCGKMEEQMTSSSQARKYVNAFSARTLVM

Assay [19] addresses Nuclear respiratory factor 1 (Homo sapiens) (UniProt Q16656). Put plainly: ATG_NRF1_CIS: Attagene CIS-FACTORIAL HepG2 Assay for human Nuclear Respiratory Factor 1 (NRF1) Orphan Gene (AID 2282987; active = hit-call score of the fitted dose curve at least 0.9, where 1 is the maximum; inactive = score below 0.9). To be noted: HepG2 NRF1 cis-element reporter, Attagene multiplex; actives raise or lower the signal. Summed up: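 Multiplexed cis-reporter assay, HepG2 cells, 24 h treatment. Total RNA → oligo(dT) RT → PCR with reporter-specific primers → 6-FAM primer extension → HpaI cut → CE. Bidirectional fit vs DMSO.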

Assay [20] addresses X-box-binding protein 1 (Homo sapiens) (UniProt P17861). The assay is described as follows: ATG_Xbp1_CIS: Attagene CIS-FACTORIAL HepG2 Assay for human X-box Binding Protein 1 (XBP1) (AID 2282972; active = hit-call score of the fitted dose curve at least 0.9, where 1 is the maximum; inactive = score below 0.9). The following applies: HepG2 XBP1 cis-element reporter, Attagene multiplex; actives raise or lower the signal. A digest of the protocol: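 HepG2 cells transiently transfected with multiple cis-element reporter units report endogenous TF activity; 24 h exposure, then reporter mRNA measured by RT-PCR, 6-FAM labelling, HpaI digestion and capillary electrophoresis. Bidirectional fitting versus DMSO.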

“And” between values parts separate entries of the source, which are not always exact repeats. Identical values can stand only once. Records with an inconclusive call do not appear. A structure can be active in one record and inactive in another. The source made the active and inactive calls. Rule for the calls, unless noted: active = hit-call score of the fitted dose curve at least 0.9, where 1 is the maximum; inconclusive = response in the unintended direction; inactive = score below 0.9.

Chain of Estrogen receptor (Homo sapiens) (P03372 whole entry, looked up, the tested form may be a part): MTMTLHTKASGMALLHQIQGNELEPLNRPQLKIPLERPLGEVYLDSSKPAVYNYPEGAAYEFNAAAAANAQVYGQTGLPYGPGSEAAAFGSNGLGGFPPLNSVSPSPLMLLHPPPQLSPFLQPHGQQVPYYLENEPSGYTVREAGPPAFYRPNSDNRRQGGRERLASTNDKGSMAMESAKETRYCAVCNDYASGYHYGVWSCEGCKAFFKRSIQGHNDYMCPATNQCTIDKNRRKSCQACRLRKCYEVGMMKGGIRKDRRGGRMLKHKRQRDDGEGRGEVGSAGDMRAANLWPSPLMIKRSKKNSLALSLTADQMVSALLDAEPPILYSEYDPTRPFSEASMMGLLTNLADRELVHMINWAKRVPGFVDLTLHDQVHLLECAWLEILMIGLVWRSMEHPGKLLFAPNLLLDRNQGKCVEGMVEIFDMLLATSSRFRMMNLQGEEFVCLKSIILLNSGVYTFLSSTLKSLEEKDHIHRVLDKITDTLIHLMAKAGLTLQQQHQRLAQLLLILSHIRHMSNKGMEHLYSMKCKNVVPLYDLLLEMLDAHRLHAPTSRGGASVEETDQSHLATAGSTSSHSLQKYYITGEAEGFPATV
Chain of Bile acid receptor (Homo sapiens) (Q96RI1 whole entry, looked up, the tested form may be a part): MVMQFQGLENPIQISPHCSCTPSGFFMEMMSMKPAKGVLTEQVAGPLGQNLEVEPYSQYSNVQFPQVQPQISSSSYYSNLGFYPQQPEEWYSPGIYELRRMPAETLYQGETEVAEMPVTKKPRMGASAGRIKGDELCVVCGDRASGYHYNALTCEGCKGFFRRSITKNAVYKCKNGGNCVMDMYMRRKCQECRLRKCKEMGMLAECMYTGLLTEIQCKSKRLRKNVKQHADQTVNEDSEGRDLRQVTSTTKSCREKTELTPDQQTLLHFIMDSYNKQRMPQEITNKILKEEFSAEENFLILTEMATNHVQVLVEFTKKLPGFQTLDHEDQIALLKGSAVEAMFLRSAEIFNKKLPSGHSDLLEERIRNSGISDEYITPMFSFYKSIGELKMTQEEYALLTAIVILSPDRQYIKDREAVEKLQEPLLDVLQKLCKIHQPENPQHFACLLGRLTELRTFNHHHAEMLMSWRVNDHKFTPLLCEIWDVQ
Chain of X-box-binding protein 1 (Homo sapiens) (P17861 whole entry, looked up): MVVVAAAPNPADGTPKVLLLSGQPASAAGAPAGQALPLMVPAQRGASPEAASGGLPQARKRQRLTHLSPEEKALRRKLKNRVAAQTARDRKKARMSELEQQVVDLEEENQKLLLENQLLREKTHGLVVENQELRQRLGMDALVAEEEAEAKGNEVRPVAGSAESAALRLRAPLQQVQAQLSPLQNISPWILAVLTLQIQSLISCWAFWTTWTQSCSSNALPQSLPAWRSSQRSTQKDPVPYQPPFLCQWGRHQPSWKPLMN
Chain of Oxysterols receptor LXR-beta (Homo sapiens) (P55055 whole entry, looked up, the tested form may be a part): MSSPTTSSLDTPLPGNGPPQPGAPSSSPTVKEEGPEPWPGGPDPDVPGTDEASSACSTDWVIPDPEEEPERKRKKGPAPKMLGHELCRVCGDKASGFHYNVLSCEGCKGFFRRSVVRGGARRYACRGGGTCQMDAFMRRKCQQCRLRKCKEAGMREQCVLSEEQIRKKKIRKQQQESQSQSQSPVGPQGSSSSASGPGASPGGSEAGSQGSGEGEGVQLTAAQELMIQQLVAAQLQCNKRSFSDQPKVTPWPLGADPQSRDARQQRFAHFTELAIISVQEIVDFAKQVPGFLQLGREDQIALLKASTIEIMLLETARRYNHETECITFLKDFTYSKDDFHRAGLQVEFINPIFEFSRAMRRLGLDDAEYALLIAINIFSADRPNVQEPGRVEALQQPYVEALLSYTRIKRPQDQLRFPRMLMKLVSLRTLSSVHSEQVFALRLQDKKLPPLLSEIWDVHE
Chain of Nuclear respiratory factor 1 (Homo sapiens) (Q16656 whole entry, looked up): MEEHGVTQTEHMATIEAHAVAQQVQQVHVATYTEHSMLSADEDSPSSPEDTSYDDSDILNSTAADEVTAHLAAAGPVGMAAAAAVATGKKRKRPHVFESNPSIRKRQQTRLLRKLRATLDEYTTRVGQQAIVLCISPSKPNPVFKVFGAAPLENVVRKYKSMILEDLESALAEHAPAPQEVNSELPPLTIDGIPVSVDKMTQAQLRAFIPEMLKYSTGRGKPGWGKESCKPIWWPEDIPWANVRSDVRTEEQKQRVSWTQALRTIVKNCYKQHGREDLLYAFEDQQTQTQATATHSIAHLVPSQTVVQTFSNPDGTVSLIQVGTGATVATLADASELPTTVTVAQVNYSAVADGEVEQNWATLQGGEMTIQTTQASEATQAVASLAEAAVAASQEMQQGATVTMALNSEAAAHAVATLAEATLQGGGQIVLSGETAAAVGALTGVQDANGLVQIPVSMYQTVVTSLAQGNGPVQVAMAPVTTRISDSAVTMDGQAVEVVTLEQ

As to `O=C1c2ccccc2C(=O)c2c(O)c(O)cc(O)c21`, the outcome in [1], in assay [2], in [3], in [4], in [6] and in [7] was inactive. Further, the call in assay [8], in assay [9], in [10], in assay [11], in assay [12] and in assay [13] was inactive. The compound was called inactive in assay [14], in assay [15], in [16], in assay [18] and in [19]. In addition, the figures for the concentration at half-maximal activity (AC50) in assay [5] and in assay [17] were 4.9 µM (active) and 47 µM (active), respectively.
Take `CC(C)CCOCCC(C)C`: the result in assay [1], in [2], in [3], in assay [4], in [5] and in assay [6] was inactive. The compound was classed as inactive in assay [20], in [8], in assay [10], in [11], in assay [13] and in [15]. In addition, the call in [17], in [18] and in assay [19] was inactive.
As for `O=S(=O)(O)C(F)(F)C(F)(F)C(F)(F)C(F)(F)C(F)(F)C(F)(F)C(F)(F)C(F)(F)C(F)(F)C(F)(F)F`, the compound was classed as inactive in assay [1], in [3], in assay [4], in assay [5], in [6] and in [20]. The result in assay [7], in assay [8], in assay [9], in [10], in assay [11] and in [12] was inactive. Further, the compound was called inactive in assay [14], in assay [15], in assay [16], in assay [18] and in assay [19]. Also, the concentration at half-maximal activity (AC50) in [2] is 132 µM (active) and 31.7 µM (active).
With `C=C(c1ccc(C(=O)O)cc1)c1cc2c(cc1C)C(C)(C)CCC2(C)C`, the concentration at half-maximal activity (AC50) in [1] was 30.4 µM (active); in assay [3] it was 2.11 µM (active); in assay [5], 31.2 µM (active); in assay [20], 16.9 µM (active); in assay [18], 31 µM (active). The call in [1], in assay [2], in assay [3], in assay [5], in assay [6] and in [20] was inactive. The compound was classed as inactive in assay [10], in assay [12], in assay [13], in [15], in [16] and in assay [18]. For the same compound, the call in assay [19] was inactive.

As usually defined, the AC50 is the concentration giving half of the maximal activity seen.

Source of the values: PubChem BioAssay (EPA / NIEHS).
